The compounds below were run against Solute carrier family 2, facilitated glucose transporter member 1 (Homo sapiens) (UniProt P11166) (assay: ST_JUDE_LEISH: Cytotoxicity at 2uM final concentration against transgenic Leishmania Mexicana promastigotes LmGLUT1 that are glucose transport deficient and complemented with the human glucose transporter GLUT1. Activity is measured by DNA content using SYBR green in vitro).
Assay type: functional

Chain of Solute carrier family 2, facilitated glucose transporter member 1 (Homo sapiens) (P11166 whole entry): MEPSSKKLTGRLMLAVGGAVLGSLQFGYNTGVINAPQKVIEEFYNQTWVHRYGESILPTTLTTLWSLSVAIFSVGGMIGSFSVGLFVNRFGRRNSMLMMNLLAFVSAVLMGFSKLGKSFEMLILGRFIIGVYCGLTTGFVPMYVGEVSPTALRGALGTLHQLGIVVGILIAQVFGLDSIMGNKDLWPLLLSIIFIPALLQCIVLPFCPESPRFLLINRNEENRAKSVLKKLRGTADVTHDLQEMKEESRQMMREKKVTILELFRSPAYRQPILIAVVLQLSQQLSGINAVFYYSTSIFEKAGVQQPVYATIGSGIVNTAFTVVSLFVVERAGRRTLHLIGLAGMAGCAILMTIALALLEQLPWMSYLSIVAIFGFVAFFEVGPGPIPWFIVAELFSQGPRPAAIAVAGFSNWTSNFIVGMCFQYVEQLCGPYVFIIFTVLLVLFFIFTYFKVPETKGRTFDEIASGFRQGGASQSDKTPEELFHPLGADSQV

| SMILES | inhibition |
| --- | --- |
| Cc1ccc(NC(=O)Nc2ccccc2)cc1-c1ccc(C(=O)Nc2ccncc2)cc1 | 9.17% |
| CCCn1c(Sc2ccc(C#N)c([N+](=O)[O-])c2)nnc1-c1ccc(N(C)C)cc1 | 5.64% |
| COc1ccccc1Cc1nc2ccccc2nc1SCC(=O)Nc1cccc(C(F)(F)F)c1 | 3.27% |
| CCCCNC(=O)[C@@H](NC(=O)c1ccc(O)c(-c2ccc(Cl)c(Cl)c2)c1)C(C)C | 4.49% |
| CCCNCc1ccc(-c2ccc(CN(CCOC)C(=O)CCCOCc3ccccc3)cc2)nc1 | 3.08% |
| CC(C)COc1ccc(Cl)cc1Cc1ccc(-c2nc3ccc(C(F)(F)F)cc3[nH]2)o1 | 0.04% |
| CC1(CCc2ccccc2)N=C(N)N=C(N)C1c1ccc(Cl)c(Cl)c1 (stereo not given) | 9.55% |
| O=C(NC(Nc1ccc([N+](=O)[O-])cc1)C(Cl)(Cl)Cl)c1ccc(Cl)cc1 (stereo not given) | 0.96% |
| N#Cc1ccc(N[C@@H](CC2CCCCC2)C(=O)Nc2ccc(-c3ccccc3)cc2)c2ccccc12 | 2.38% |
| CN(Cc1cccc(O)c1)C1CCN(c2cc(NC(=O)c3cccc(F)c3)ccn2)CC1 | 0.01% |
| CC(C)c1ccc(NC(=O)c2ccc(C(=O)NC3CCN(Cc4ccccc4)CC3)cc2)cc1 | 1.09% |
| O=C(Nc1ccccc1)Nc1cccc(-c2nn3c(OCCN4CCCC4)cccc3c2-c2ccncc2)c1 | 5.75% |
| Cc1onc(-c2ccccc2)c1-c1nc(NCCC(c2ccccc2)c2ccccc2)no1 | 9.17% |
| O=C(CN1CCC(NCc2cnc(-c3ccc(Cl)cc3)[nH]2)CC1)N1CCc2ccccc21 | -1.03% |
| O=C(Nc1ccccc1)Nc1cccc(-c2nn3c(OCC4CCCCN4)cccc3c2-c2ccncc2)c1 (stereo not given) | 5.24% |
